The text below walks through data of PubChem BioAssay (NCI).

About 83,000 compounds went through this panel and 20% of them were active in at least one assay; those are over-represented in the sample as a whole.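 Note: values are percent growth. 100 is the growth of untreated cells, values between 100 and 0 indicate rising inhibition; between -100 and 0 indicates cell death.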 A number with no mark means an inactive call. The source made the active and inactive calls. Rule for the calls: active = growth percent below 10; inactive = the rest.

The test system of this test is EKVX NSCLC. Kind of test: NCI-60 one-dose screen, 48 h (100 = growth as untreated, 0 = no growth, -100 = all killed). Conditions: 10 µM unless noted.
Take `CCN(CC)CCCCCCNc1cc(OC)cc2cccnc12`: the growth was 90.1%. In the case of `COc1ccccc1Nc1cc(O)c2c(=O)cc(-c3ccccc3)oc2c1`, the growth is 57.4%. As for `COc1ccc(C(O)c2cc3c(N)c(C(=O)Nc4ccc(Cl)cc4)sc3nc2C)cc1` (stereo not drawn), the figure is 37%. As for `COc1cc(NCC(O)CN(CC(C)C)CC(C)C)c2nc(C)ccc2c1` (stereo not drawn), the figure is 79.8%. In the case of `CCCCCCCCCCN=C(N)N=C(N)N`, the growth is 38.8%. With `COc1ccc(C(O)c2cc3c(N)c(C(=O)Nc4cccc(Br)c4C)sc3nc2C)cc1` (stereo not drawn) the figure was 37.7%. As for `CCCCCCCCCCCCCCCCCCOc1ccccc1N`, the figure is 85.3%; as for `CC(=O)O[C@H]1CC[C@@]2(C)[C@@H](CC[C@@H]3[C@@H]2CC[C@@]2(C)[C@H]3CC[C@]2(O)C(C)=O)C1`, 87.1%; as for `CCC1(CC)NC(=O)c2c(c3ccc(Cl)c(Cl)c3n2C)C1C#N` (stereo not drawn), 95.5%. As for `COc1ccc(C2CC(c3cccc(Nc4ccncc4)c3)=NN2c2cc(Cl)cc(Cl)c2)cc1` (stereo not drawn), the figure is 81.9%. With `CC(=O)Nc1ccc(S(=O)(=O)NC2CCCCC2)cc1`, the growth is 95.2%.

For the compound `Clc1ccc(N2N=C(c3cccc(Nc4ccncc4)c3)CC2c2ccccc2)cc1` (stereo not drawn), the growth is 82.5%. For the compound `CN1C2CCC1CN(c1cnc(C(=O)Nc3cc(F)cc4cccnc34)cn1)C2`, the growth was 45.9%. For `C=Cc1cc[n+](CCCCCCCCCCCC)cc1`, the growth is 105%. With `CCCCCCCCCCCCCCCC(=O)OC[C@@]1(O)C[C@@]23CC[C@@H]4C(C)(C)[C@H](O)CC[C@@]4(C)[C@@H]2CC[C@H]1C3` the figure was 100%; with `O=C(CN1CCOCC1)Nc1ccc2ncnc(Nc3ccc(OCc4cccc(F)c4)c(Cl)c3)c2c1`, 25.1%; with `Clc1cc(Cl)cc(N2N=C(c3cccc(Nc4ccncc4)c3)CC2c2ccccc2)c1` (stereo not drawn), 87.6%. On to `C[C@]12CCc3nc(Nc4cccc(O)c4)sc3C1=CC[C@@H]1[C@@H]2CC[C@]2(C)/C(=N\NC(N)=S)CC[C@@H]12`, for which the growth was 65.9%. As for `Cc1c2c(cc[n+]1Cc1ccccc1)c1ccc(OCc3ccccc3)cc1n2Cc1ccccc1`, the figure is -28.8% (active). As for `O=C(O)CNC(=O)CN1C(=O)c2ccccc2C1=O`, the figure is 103%. With `O=C(Nc1nc2ccc(C(=O)N3CCN(c4ccc(Cl)c(Cl)c4)CC3)cc2s1)c1ccc(NCCc2ccccc2)c([N+](=O)[O-])c1` the figure was 95.3%.

Take `COc1ccccc1-c1c(-c2ccc(Cl)cc2)c2cc3c(cc2[nH]c1=O)OCCO3`: the growth was 53.6%. As for `O=S(=O)(NCCNc1nccc(-c2c(-c3ccc(F)c(O)c3)nc3occn23)n1)c1ccccc1`, the figure is 81.6%. Regarding `Clc1cc(Cl)cc(N2N=C(c3cccc(Nc4ccncc4)c3)CC2c2ccc(Br)cc2)c1` (stereo not drawn), the growth was 67.8%. As for `Cn1c(COC(=O)NCCn2ccnc2)nc2c(N3CCOCC3)nc(-c3ccccc3)nc21`, the figure is -64.5% (active); as for `Cc1c2c(cc[n+]1Cc1ccc(F)cc1)c1ccc(OCc3cccc(F)c3)cc1n2Cc1cccc(F)c1`, -23.5% (active). Turning to `CCCOc1nc(SCCC)nc2c1cnn2-c1ccccc1`, the growth was 97.3%. As for `Cc1ccc(/C=C/C(=O)c2ccc(N)cc2)c(C)c1`, the figure is 109%; as for `Cc1cc(C)c(C=O)c(C)c1`, 101%. With `COc1ccc(-c2c(-c3ccccc3)noc2N)cc1OC`, the growth is 99.7%. With `O=C1c2cccnc2C(=O)c2nc3cc(N4CCN(C5CC5)CC4)ccc3nc21` the figure was 27.4%; with `c1ccc(N2N=C(c3cccc(Nc4ccncc4)c3)CC2c2ccc3c(c2)OCO3)cc1` (stereo not drawn), 45.8%; with `COc1cc(NCC(C)(O)CN(CC(C)C)CC(C)C)c2nc(C)ccc2c1` (stereo not drawn), 91.5%. Take `C[C@@H]1CN(Cc2ccc(/C=C/c3n[nH]c4ccc5nc(-c6cn[nH]c6C(F)(F)F)c6c(c5c34)CCCC6)cc2)C[C@H](C)O1`: the growth was 32.4%. For the compound `CC1(C)CCCN1CCCN1c2ccccc2Sc2ccc(Cl)cc21`, the growth was 61.5%. As for `CC1CCN(C(=O)OCc2nc3nc(Cl)nc(N4CCOCC4)c3[nH]2)CC1`, the figure is 40.4%; as for `CC1(C)CN(c2cnc(C(=O)Nc3cc(F)cc4cccnc34)cn2)CCN1`, 73%; as for `Cn1c(COC(=O)NCCN2CCOCC2)nc2c(N3CCOCC3)nc(-c3ccccc3)nc21`, -62.6% (active).
